# Screens (PubChem)
# This is a sample that favours compounds with a hit; in the whole collection about 10% have one here.
# 3T3 cytotox: Cytotoxic Profiling in NIH 3T3 Cell Line of Diverse Libraries Using Quantitative High-Throughput Screening. NIH 3T3 viability, CellTiter-Glo ATP luminescence, 48-72 h. Potency, µM (series often up to 96.7 µM), inactives show at the top dose activity change, negative = cytotoxicity, actives largely listed as inhibitors. 4.3% of 94,000 active; note: % is set by controls: 0 for no effect and ±100 for the full control effect; nearly all actives have a fitted effect of over 55% in size
#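 First NIH 3T3 cells are plated at 400 cells/well; next compound is pinned in; then plates incubate 48 or 72 hr at 37 °C; finally CellTiter-Glo is added and luminescence read after 10 min.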
# hNpr1 antagonist: Natriuretic polypeptide receptor (hNpr1) antagonism - Primary qHTS | HEK293 hNpr1 GloSensor cGMP, ANP-stimulated luminescence | Potency, µM (highest dose often 46.3 µM), for the others: at the top dose activity change, negative = inhibition, most hits filed as inhibitors | 1.6% of 76,000 active; calls by dose curve; note: % is set by controls: 0 for no effect and ±100 for the full control effect; nearly all actives have a fitted effect of over 60% in size
#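 Compound pre-incubated 30 min at room temperature on GloSensor-loaded HEK293 cells stably carrying hNpr1 and the pGS-40F cGMP biosensor. Stimulation uses hNppA at 0.1 nM final; luminescence is taken at baseline and 20 min post-agonist.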
# GPT2 inhibitor: Primary qHTS assay for inhibitors of Glutamate pyruvate transaminase 2 (GPT2); Alanine aminotransferase 2 (Homo sapiens), Q8TD30; Recombinant GPT2, coupled pyruvate oxidase/HRP Amplex Red fluorescence; Potency, µM (top dose mostly 57.7 µM), inactives show at the highest dose activity change, negative = inhibition, usual class: inhibitors; 0.25% of 100,000 active; note: % is set by controls: 0 for no effect and ±100 for the full control effect; nearly all actives have a fitted effect of over 60% in size
#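 Inhibition is scored from Amplex Red fluorescence generated when pyruvate oxidase and HRP act on pyruvate released by GPT2. Reactions contain 10ng/uL enzyme, 250uM a-KG and 2mM L-alanine and run 30 min at room temperature.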
# FLuc inh-1: Firefly luciferase inhibition profiling of diverse chemical library using quantitative high-throughput screening. purified P. pyralis luciferase, luminescence, biochemical. Potency, µM (top dose mostly 115 µM), hits mostly inhibitors. AID 1347043, 2019. Luciferin 4-monooxygenase (Photinus pyralis), P08659. 2.5% of 76,000 active; note: % is set by controls: 0 for no effect and ±100 for the full control effect; nearly all actives have a fitted effect of over 65% in size
# Target sequence (P08659 whole entry, looked up): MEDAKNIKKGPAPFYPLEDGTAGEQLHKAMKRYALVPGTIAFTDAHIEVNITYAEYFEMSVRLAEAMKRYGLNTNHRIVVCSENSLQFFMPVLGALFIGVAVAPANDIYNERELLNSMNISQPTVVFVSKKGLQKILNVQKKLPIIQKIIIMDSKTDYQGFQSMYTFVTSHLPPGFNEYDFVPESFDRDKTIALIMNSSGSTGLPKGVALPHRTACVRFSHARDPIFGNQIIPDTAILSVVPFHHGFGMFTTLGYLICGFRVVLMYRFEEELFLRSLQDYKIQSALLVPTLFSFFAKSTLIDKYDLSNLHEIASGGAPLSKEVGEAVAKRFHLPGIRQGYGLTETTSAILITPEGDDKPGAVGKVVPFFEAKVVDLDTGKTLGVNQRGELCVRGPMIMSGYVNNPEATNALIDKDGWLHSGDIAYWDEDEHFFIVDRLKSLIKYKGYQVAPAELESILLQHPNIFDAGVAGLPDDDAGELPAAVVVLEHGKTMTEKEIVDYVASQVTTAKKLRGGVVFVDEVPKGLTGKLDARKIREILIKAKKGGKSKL
#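 Luminescence read by CCD imager after adding enzyme (10nM final) to wells holding compound, titrated in qHTS. Substrates 10uM each D-luciferin and ATP; buffer 50mM Tris acetate pH 7.5, 10mM Mg acetate, Tween-20, BSA.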
# HEK293 tox: Cytotoxic Profiling in HEK 293 Cell Line of Diverse Libraries Using Quantitative High-Throughput Screening | HEK 293 viability, ATP luminescence (CellTiter-Glo), 48-72 h | Potency, µM (highest dose often 115 µM), inactives show at the top dose activity change, negative = cytotoxicity, usual class: inhibitors | 6.6% of 94,000 active; note: % is set by controls: 0 for no effect and ±100 for the full control effect; nearly all actives have a fitted effect of over 60% in size
#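 Cells seeded first (HEK 293, 250 cells/well), then compound added by pintool. Incubation ran 48 or 72 hr at 37 degree Celsius. CellTiter-Glo was added and luminescence imaged after 10 min at room temperature.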
# FLuc SDR no ATP: Firefly luciferase (FLuc-C-HiBiT) SDR gain of signal screen - without ATP | Potency, µM (doses to about 32.7 µM), for the others: top-dose activation (signal gain), actives largely listed as activators | Purified FLuc-C-HiBiT, Nano-Glo HiBiT luminescence, no ATP | AID 1963318, 2024 | shares compounds with FLuc inh-1 | 7.8% of 1,300 active; note: nearly all actives have a fitted effect of over 55% in size
# FLuc SDR ATP: Firefly luciferase (FLuc-C-HiBiT) SDR gain of signal screen - plus ATP. Potency, µM (highest dose often 32.7 µM), for inactives: at the top dose activation (gain of signal), hits mostly activators. shares compounds with FLuc inh-1. purified FLuc-C-HiBiT + ATP, HiBiT complementation luminescence. 8.7% of 1,300 active;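 note: signal reports ligand binding via conformational change of the enzyme rather than luciferase catalysis; % of control where 0% means no effect; nearly all actives have a fitted effect of over 55% in size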
# FLuc inh-2: Firefly luciferase (FLuc-C-HiBiT) enzymatic inhibition screen - Functional assay; shares compounds with FLuc inh-1; purified FLuc-C-HiBiT enzyme, luciferin luminescence; Potency, µM (highest dose often 32.7 µM), inactives show at the highest dose activity change, negative = inhibition, most hits filed as inhibitors; 42% of 1,300 active; AID 1963320, 2024; note: % is set by controls: 0 for no effect and ±100 for the full control effect; nearly all actives have a fitted effect of over 70% in size
# An asterisk follows results filed as active; i = inactive; ? = inconclusive; · = no result given; [ ] = dose if it differs, or a comment. Unless noted, calls come from the whole dose curve; as a rule, active = well fitted curve in the direction sought with a large enough effect; inconclusive = small, poorly fitted or top-dose-only effect, or another doubt; inactive = no such curve, though single readings can be large; an effect the other way counts as inactive or inconclusive. Potency is the fitted concentration of half-maximal effect.
SMILES,3T3 cytotox,hNpr1 antagonist,GPT2 inhibitor,FLuc inh-1,HEK293 tox,FLuc SDR no ATP,FLuc SDR ATP,FLuc inh-2
O=C(O)C1(CCc2ccccc2)CCCN(c2ncnc3nc[nH]c23)C1 (centres undefined),3.2%,2.1%,i,i,-12.6%,14.1%,10.4%,1.2%
NC(=O)c1cccc(-c2cc3c(cn2)CN(Cc2ccncc2)CCN3)c1,?,-15.4%[70.6 µM],4.5%[88.5 µM],?,-17.1%[172 µM],·,·,·
COc1ccc(C)cc1NC(=O)C1CCN(C(=O)c2ncn3c2COC(c2ccc(F)cc2)C3)CC1 (centres undefined),-8.9%,-24.8%,i,7.08µM*,-12.9%,12.2%,?,?
CC(C)c1ccc(NC(=O)c2ccc(CN3C(=O)NC4(CCOCC4)C3=O)cc2)cc1,39.8µM*,10µM*,4.8%,2µM*,?,?,?,3.51µM*
CCOC1CCOC2(CCN(C(=O)c3ccccc3)CC2)C1 (centres undefined),-24.7%,·,-11.9%,·,-21.8%,·,·,·
Fc1ccc(-n2ncc3c(N4CCCCCC4)ncnc32)cc1,·,·,·,·,·,?,?,1.24µM*
Cc1ccc2oc(-c3ccc(C)c(NC(=O)/C=C/c4ccc(Cl)cc4)c3)nc2c1,·,·,·,·,·,22.3%,15.4%,?
O=C(Nc1cc(F)cc(F)c1)Nc1cccc(-c2ccc(N3CCOCC3)nn2)c1,?,10µM*,-7.8%,1.26µM*,31.6µM*,?,?,3.13µM*
CCC[C@H](C)Oc1nc(N)c2[nH]c(=O)n(CCCCCN3CCCCC3)c2n1,·,·,·,·,·,13.0%,9.1%,-3.5%
COc1ccccc1C(=O)Nc1ccc(-c2nc3ccccc3s2)c(C)c1,·,·,·,·,·,23.0%,14.4%,?
O=S(=O)(Cc1ccccc1F)N1CCC(c2noc(-c3cccnc3)n2)C1 (centres undefined),-9.8%,-3.8%,-2.8%,i,?,·,·,·
Cc1ccc(NC(=O)Cn2c(-c3ccccc3)nc(C)cc2=O)cc1,?,-18.2%,i,i,?,·,·,·
CC1=C[C@@H](CNC(=O)Cn2cnnn2)[C@H](C(C)C)C[C@H]1Cc1nc2ccncc2[nH]1,-26.2%[174 µM],2.1%[70.6 µM],-3.1%[88.5 µM],i,?,·,·,·
Cc1ccc(-c2cccc(CN3CCCC(NC(=O)Cc4ccccc4)C3)c2)cc1Cl (centres undefined),-3.0%,·,i,·,i,·,·,·
COc1ccc(CN2C[C@H](O)C[C@H]2c2nc(-c3ccc(OC)cc3)no2)cc1,-29.8%[174 µM],?,1.3%[88.5 µM],11.2µM*,?,-1.0%[49.3 µM],1.3%[49.3 µM],?
CNC(=O)c1cc(C)nc2onc(C3CCCN3C(=O)c3ccc(Cl)cc3)c12 (centres undefined),-17.7%,·,·,·,-4.3%,·,·,·
Cc1ccc(NC(=O)Nc2ccc(C)n(CC(=O)NC3CCCC3)c2=O)cc1,?,?,-8.5%,0.398µM*,?,1.57µM*,?,0.7µM*
O=C(CSc1nnc2[nH]c(=O)cc(-c3ccccc3)n12)Nc1ccc(OC(F)(F)F)cc1,·,·,·,·,·,19.5%,15.0%,7µM*
COCCN1CCNc2cc(-c3cccc(OC)c3)ncc2C1,·,·,·,·,·,?,14.5%[49.3 µM],20.2µM*
Cc1cc(-c2cc3c(cn2)CN(CC2CCOC2)CCN3)ccn1 (centres undefined),?,4.3%[70.6 µM],i,?,-30.4%[172 µM],·,·,·
O=C(NC1CCN(c2cc(-c3cccs3)[nH]n2)C1)c1cccc(OC(F)(F)F)c1 (centres undefined),?,-20.7%,-23.8%,i,?,·,·,·
CCOc1ccc(C(=O)Nc2cc(-c3nc4ccccc4s3)ccc2OC)cc1,·,·,·,·,·,17.4%,9.1%,-4.9%
Cc1ccc(C(=O)Nc2ccc(-c3nc4ccccc4s3)c(O)c2)c(C)c1,·,·,·,·,·,14.1%,9.4%,0.0%
CN(C(=O)Nc1ccc(Cl)cc1)C1CCc2ccccc21 (centres undefined),-28.2%[138 µM],-11.2%[70.6 µM],3.9%[88.5 µM],i,?,·,·,·
COc1ccc(CNC(=O)Nc2cccc(-c3ccc(N4CCCCC4)nn3)c2)cc1,?,8.91µM*,i,0.251µM*,?,1.97µM*,?,0.495µM*
SMILES,3T3 cytotox,hNpr1 antagonist,GPT2 inhibitor,FLuc inh-1,HEK293 tox,FLuc SDR no ATP,FLuc SDR ATP,FLuc inh-2
O=C(NCc1ccco1)Nc1cccc(-c2ccc(N3CCCC3)nn2)c1,?,-21.8%,?,7.08µM*,?,?,?,?
Cc1ccc(OCC(=O)Nc2cccc(C(=O)OCc3cc(=O)n4nc(C)sc4n3)c2)cc1,·,·,·,·,·,20.1%,?,?
Cn1ncc2c(C(=O)N3CCCCC3)cc(-c3ccc(Cl)cc3Cl)nc21,?,·,i,·,?,·,·,·
Cc1ccc2nc(-c3ccc(NC(=O)COc4c(C)ccc(C)c4C)cc3)sc2c1,·,·,·,·,·,17.4%,15.3%,?
COc1ccc(NC(=O)N2CCc3c(C(=O)NCCCN4CCCC4=O)cccc32)cc1,-28.8%,11.2µM*,0.4%,0.501µM*,?,?,0.351µM*,0.248µM*
O=C(COc1ccccc1)N[C@H]1CO[C@H]2[C@@H]1OC[C@@H]2n1nnnc1Oc1ccc(-n2cncn2)cc1,-22.8%,2.0%,-23.6%,i,3.5%,·,·,·
O=C1NC(=NC2CCCCC2)C2(CCN(Cc3cccnc3)CC2)N1c1cccnc1,2.0%,·,i,·,i,·,·,·
O=C(c1cc(-c2ccc(F)cc2)nc2ccccc12)N1CCC(Cc2nncn2CC2CC2)CC1,?,-21.2%,i,12.6µM*,44.7µM*,?,21.4%,8.81µM*
CC(C)(CC(=O)O)CC(=O)N1Cc2[nH]cnc2C[C@H]1c1nc(Cc2ccccc2)no1,0.2%[174 µM],14.1%[70.6 µM],-2.5%[88.5 µM],i,1.3%[172 µM],8.4%[49.3 µM],7.1%[49.3 µM],-2.5%[49.3 µM]
Cc1ccc(-n2ncc3c(N4CCCCC4)nc(NCCCO)nc32)cc1,·,·,·,·,·,10.0%,7.5%,-10.4%
Cn1cnnc1CC1CCN(C(=O)c2ccc(Oc3ccccc3)o2)CC1,-13.6%,0.3%,-7.4%,i,-15.9%,·,·,·
Cc1cccc(C(=O)N2CC(Oc3ccc(-c4noc(C5CCOCC5)n4)cc3)C2)c1,?,·,4.6%,·,?,·,·,·
COc1ccc(NC(=O)c2cccc3c2CCN3C(=O)Nc2ccc(F)cc2)c(C)c1,-13.0%,11.2µM*,i,2.24µM*,-27.5%,13.1%,0.7µM*,0.556µM*
O=C(NCc1ccccc1)C1=NO[C@@H]2CN(Cc3cccc(F)c3F)C[C@H]12,-28.2%[138 µM],7.2%[70.6 µM],-13.2%[88.5 µM],i,?,·,·,·
